Here are results for 40 compounds from PubChem BioAssay (Tox21).

Inconclusive results are not listed. The source made the active and inactive calls. Calls come from the whole dose curve; as a rule, active = well fitted curve in the direction sought with a large enough effect in the signal ratio in the repeat runs (not every such curve was filed as active); inconclusive = weak or mixed curves, or a change in a side signal; inactive = no such curve, though single readings can be large or run the other way; the % refers to the signal ratio.

This test can be described thus: qHTS assay to identify small molecule agonists of the NFkB signaling pathway (AID 1159509). Conditions: NFkB-bla ME-180 cells, beta-lactamase FRET ratio, 5 h; series mostly up to 61 µM. The text has this:
National Center for Advancing Translational Sciences [NCATS]
NIH Chemical Genomics Center [NCGC]
U.S. Environmental Protection Agency [EPA]
National Institutes of Environmental Health Sciences [NIEHS]
National Toxicology Program [NTP]
U.S. Food and Drug Administration [FDA]
Transcription factors and their stimulated target gene expression play pivotal roles across many cellular processes including responses to environmental stimuli. Proper regulation of associated pathways is critical to maintain cell health and function. Constitutive activation of transcription factor pathways has been implicated in tumors as it may block cellular functions such as apoptosis and lead to invasion and metastasis. One important transcription factor that stimulates gene expression in response to cytokines, UV radiation, and other stimuli is nuclear factor-kappa B (NFkB). To measure activation of the NFkB pathway, the CellSensor NFkB-bla ME-180 cell line (Life Technologies, Carlsbad, CA) that stably expresses beta-lactamase reporter gene under the regulation of a NF-kB response element was used. This assay allows measurement of the NFkB pathway activity induced by compounds in a ME-180 cell line. This system quantitates NF-kB activity using a FRET-based assay system where beta-lactamase expression disrupts FRET, allowing for fluorescent measurement of activity. This cell line has been used to screen the Tox21 10K compound library and to identify compounds that induce the NFkB pathway activity.
Tox21 Assay Protocol Summary:
NFkB-bla ME-180 cells were dispensed at 2,000 cells/6 uL of assay medium per well into black wall/clear-bottom 1536-well plates using a Multidrop Combi (ThermoFisher Scientific, Waltham, MA) dispenser. After the assay plates were incubated at 37 C and 5% CO2 for an overnight, 23 nL of compounds dissolved in DMSO, positive controls or DMSO only was transferred to the assay plate by a Pintool station (Kalypsys, San Diego, CA). The assay plates were incubated at 37 C and 5% CO2 for 5 hr. One uL of LiveBLAzer B/G FRET substrate (Life Technologies) was added using a Flying Reagent Dispenser (Aurora Discovery, San Diego, CA) and the plates were incubated at room temperature for 1.5 hr. Fluorescence intensity (405 nm excitation, 460 nm and 530 nm emissions) was measured using an Envision plate reader (PerkinElmer, Shelton, CT).
(Quantitative high-throughput screening tests each substance at several concentrations.)
As for `CC1(C)C(C=C(Cl)Cl)C1C(=O)OC(C#N)c1cccc(Oc2ccccc2)c1` (stereo not given), the result was inactive.

Consider `CCN(CC)N=O`, for which the outcome was inactive.

As to `C[C@]12CCC(=O)C(O)=C1CC[C@@H]1[C@@H]2CC[C@]2(C)C(=O)CC[C@@H]12`, the outcome was inactive.

`Cc1cc(Cl)ccc1OCCCC(=O)O`: the result was inactive.

Turning to `Oc1cc(Cl)ccc1Oc1ccc(Cl)cc1Cl`, the outcome was inactive.

Take `CCCCNC(=O)n1c(NC(=O)OC)nc2ccccc21`: the result was inactive.

Regarding `C=C(C)C(=O)OCC1CO1` (stereo not given), the outcome was inactive.

As to `CCc1cccc(CC)c1N(COC)C(=O)CCl`, the outcome was inactive.

For the compound `C=C(C)[C@H]1Cc2c(ccc3c2O[C@@H]2COc4cc(OC)c(OC)cc4[C@@H]2C3=O)O1`, the outcome was inactive.

Regarding `c1ccc(-c2cccc(-c3ccccc3)c2)cc1`, the result was inactive.

Consider `c1ccc(N=Nc2ccccc2)cc1`, for which the result was inactive.

In the case of `C[C@]12CCC(=O)C[C@@H]1CC[C@@H]1[C@@H]2CC[C@]2(C)[C@@H](O)CC[C@@H]12`, the result was inactive.

On to `COP(=O)(OC)OC`, for which the outcome was inactive.

With `CCN(N=O)C(N)=O`, the result was inactive.

On to `N#CC(Br)Br`, for which the outcome was inactive.

As to `CCCCN(CC)c1c([N+](=O)[O-])cc(C(F)(F)F)cc1[N+](=O)[O-]`, the outcome was inactive.

Consider `Oc1c(Cl)c(Cl)c(Cl)c(Cl)c1Cl`, for which the result was inactive.

Turning to `CC(C)c1ccc(CO)cc1`, the outcome was inactive.

Regarding `CN(C)c1ccc(C(=O)c2ccc(N(C)C)cc2)cc1`, the result was inactive.

For `Nc1ccc(Cl)cc1N`, the result was inactive.

For `S=C1NCCN1`, the result was inactive.

`CC(C)C(=O)OCC(C)(C)C(OC(=O)C(C)C)C(C)C` (stereo not given): the result was inactive.

Consider `NNC(N)=S`, for which the result was inactive.

With `NNC(=S)NN`, the outcome was inactive.

With `C#CCOS(=O)OC1CCCCC1Oc1ccc(C(C)(C)C)cc1` (stereo not given), the outcome was inactive.

On to `O=c1oc2ccccc2c(O)c1C(CC(O)c1ccc(-c2ccc(Br)cc2)cc1)c1ccccc1` (stereo not given), for which the outcome was inactive.

As to `CC(C)N(C(=O)SCC(Cl)=C(Cl)Cl)C(C)C`, the outcome was inactive.

For the compound `Oc1cc(Cl)ccc1Cl`, the result was inactive.

With `c1nc[nH]n1`, the outcome was inactive.

As for `Nc1c(Cl)cc([N+](=O)[O-])cc1Cl`, the result was inactive.

In the case of `CC(C)NC(C)C`, the outcome was inactive.

Regarding `CCCCCCCCC(=O)NCc1ccc(O)c(OC)c1`, the outcome was inactive.

Consider `Nn1cnnc1`, for which the result was inactive.

As for `ClC1C(Cl)C(Cl)C(Cl)C(Cl)C1Cl` (stereo not given), the outcome was inactive.

For the compound `CCOC(=S)S`, the outcome was inactive.

As to `CCC(C)c1ccc(O)cc1` (stereo not given), the result was inactive.

Consider `c1ccc(P(c2ccccc2)c2ccccc2)cc1`, for which the outcome was inactive.

Take `C=CCN(CC=C)C(=O)C(Cl)Cl`: the result was inactive.

In the case of `O=P(O)(O)CCCl`, the outcome was inactive.

Take `C#C[C@]1(O)CC[C@H]2[C@@H]3CCC4=CC(=O)CC[C@]4(C)[C@H]3CC[C@@]21C`: the result was inactive.
